# TDP1 cell noCPT – qHTS for Inhibitors of human tyrosyl-DNA phosphodiesterase 1 (TDP1): qHTS in cells in absence of CPT | Potency, µM (top dose mostly 46.2 µM), for the others: at the top dose activity change, negative = growth inhibition, usual class: inhibitors | 420,000 tested, 15% active | DT40 Tdp1-/- hTDP1 cells, no CPT, ATP luminescence, 48 h; note: % is set by controls: 0 for no effect and ±100 for the full control effect; nearly all actives have a fitted effect of over 55% in size
#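 Camptothecin absent (DMSO only). Human TDP1-complemented DT40 knockout cells, 400 cells/well, 37 °C for minimum 48 hr; ATP measured via CellTiter-Glo, 30 min dark incubation, luminescence.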
# TDP1 cell CPT – DT40-hTDP1 cell growth loss with CPT; AID 686979; Potency, µM (doses to about 46.2 µM), for the others: top-dose activity change, negative = growth inhibition, most hits filed as inhibitors; 420,000 tested, 12% active; chicken DT40 Tdp1-/-;hTDP1 cells + 20 nM CPT, ATP luminescence, 48 h; note: % is set by controls: 0 for no effect and ±100 for the full control effect; nearly all actives have a fitted effect of over 55% in size
#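 Chicken DT40 Tdp1-/- cells complemented with human TDP1, 400 cells/well, exposed to compounds plus 20 nM camptothecin for at least 48 h at 37 C; viability read as ATP content by CellTiter-Glo luminescence.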
# HT1080 IDH1KD tx – HT-1080 IDH1 knockdown cell toxicity (counter line); HT-1080 IDH1 knockdown viability, ATP luminescence, 48 h; Potency, µM (series often up to 46.1 µM), for the others: at the highest dose activity, negative = toxicity, actives largely listed as cytotoxic; 360,000 tested, 2% active;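 note: 0% = DMSO wells and -100% = cell-free medium wells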
#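 After a 2 h attachment period, IDH1KD HT-1080 cells took pin-transferred compound for 48 h at 37 °C; ATP-based luminescence after 10 min room-temperature reagent incubation reported viability.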
# HepG2 viability – HepG2 cytotoxicity, counter-screen for TGF-b inhibitors; HepG2 CAGA-GFP viability, ATP luminescence, 18 h; Potency, µM (doses to about 46.1 µM), without a hit: at the highest dose activity change, negative = cytotoxicity, most hits filed as cytotoxic; 410,000 tested, 0.76% active; AID 588856
#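 HepG2 CAGA-GFP cells (1000/well, DMEM with 1% FBS) received compound, then TGF-beta at 500 pg/mL final, and were incubated 18 hours at 37 degrees C. Viability was read by CellTiter-Glo luminescence. Media-only wells were set as complete cell-killing and DMSO as no toxicity.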
# HT1080NT lethal – kills 2HG-producing HT-1080-NT fibrosarcoma cells; Potency, µM (highest dose often 46.1 µM), for the others: at the top dose activity, negative = less viability, usual class: cytotoxic; 360,000 tested, 1.6% active; HT-1080-NT fibrosarcoma viability, CellTiter-Glo ATP luminescence, 48 h;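 note: NT is the 2HG producing partner of a matched IDH1 knockdown line; 0% = DMSO-treated cells and -100% = media-only wells without cells; nearly all actives have a fitted effect of over 55% in size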
#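 A 48-hour cytotoxicity screen used HT-1080-NT cells plated 2 hours before compound delivery. ATP-based CellTiter-Glo luminescence measured viability, normalized to DMSO and no-cell controls.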
# TGFb inhibitor – TGF-b pathway inhibition; HepG2 CAGA-GFP TGF-b/SMAD3 reporter, GFP fluorescence, 18 h; TGF-beta stimulated, 500 pg/mL final; Potency, µM (doses to about 46.1 µM), for inactives: at the top dose activity, negative = inhibition, actives largely listed as inhibitors; 410,000 tested, 1.2% active; AID 588855; note: % is set by controls: 0 for no effect and ±100 for the full control effect; nearly all actives have a fitted effect of over 65% in size
#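 HEPG2 CAGA-GFP reporter cells (1000/well, DMEM with 1% FBS) received compounds, then recombinant TGF-beta at 500 pg/mL final for 18 hours at 37 degrees C. Per-cell GFP summed per well was normalised to unstimulated and stimulated DMSO controls before curve fitting.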
# Starred values were filed as active, the others as inactive; u = inconclusive; x = not tested or not shown; [ ] = another dose, or the depositor's remark. Only some compounds are listed: those with a hit (about 17% of all), similar ones and a draw of the others. Calls come from the whole dose curve; as a rule, active = well fitted curve in the direction sought with a large enough effect; inconclusive = small, poorly fitted or top-dose-only effect, or another doubt; inactive = no such curve, though single readings can be large; an effect the other way counts as inactive or inconclusive. Potency is the fitted concentration of half-maximal effect.
SMILES,TDP1 cell noCPT,TDP1 cell CPT,HT1080 IDH1KD tx,HepG2 viability,HT1080NT lethal,TGFb inhibitor
O=C(Oc1ccc(=O)[nH]n1)c1ccccc1,-3%,-17%,12%,-3%,-1%,0%
COc1cc(OC)cc(C(=O)NCC(=O)OCc2ccc(Cl)c(Cl)c2)c1,-2%,u,2%,-6%,-8%[9.24 µM],-4%
COc1ccc(-c2noc(CN3CCCC(OCc4ccccn4)C3)n2)cc1 (stereo not drawn),u,16µM*,-2%,2%,2%,15%
CCOC(=O)C1=CN(Cc2ccco2)S(=O)(=O)N(C)C1c1ccc2ccccc2c1 (stereo not drawn),u,21µM*,-1%,-10%,-9%,-27%
Cc1nc2ccc(NC(=O)c3ccco3)cc2nc1C,-12%,-5%,-1%,23%,2%,2%
O=C(/C=C/c1ccco1)Nc1ccc(N2CCCC2)cc1,-10%,0%,21%,19%,13%,35%
CC(c1ccccc1)C1CC(=O)N(Cc2ccco2)C1=O (stereo not drawn),21µM*,u,12%,-17%,6%,-4%
CCCCCCCCN1C(=O)[C@H](CC(=O)N2CCN(C(=O)C3CC3)CC2)C[C@@]2(C(=O)OC)CCCCC=C12,16µM*,u,u,x,u,x
CNc1cc(OC)c(C(=O)N[C@H]2CCN(Cc3ccccc3)[C@H]2C)cc1Cl,12µM*,11µM*,x,x,x,x
O=C(O)COc1ccccc1/C=C1\C(=O)Nc2ccc(Br)cc21,5%,12%,6%,-4%,1%,-5%
COCCNC(=O)c1cc2sc3ccccc3c2s1,-26%,3%,-4%,-11%,-3%,12%
NC(=O)CC(NC(=O)c1cccc(Br)c1)c1ccc(N2CCCCCC2)c([N+](=O)[O-])c1 (stereo not drawn),6.5µM*,5.8µM*,2%,-17%,6%,-13%
COc1ccc(N(C(=O)c2snc(C(N)=O)c2N)C(C(=O)NC2CCCCC2)c2ccc(C)o2)cc1 (stereo not drawn),16µM*,u,-8%,-2%,u,11%
COc1ccc(-c2ccc(C(=O)N(C)Cc3csc(C)n3)c(N3CCC(N4CCc5ccccc5C4)CC3)n2)cc1,-21%,8%[9.04 µM],x,x,x,x
C[C@@]12C(=O)Nc3cc(F)ccc3C(=O)N1[C@H]1c3cc(Br)ccc3OC[C@@H]1[C@@H]2c1ccccc1,u,u,u,-13%,u,u
O=C(O)c1cccnc1SC1CC(=O)N(c2ccc(OC(F)F)cc2)C1=O (stereo not drawn),15µM*,u,5%,16%,-1%,5%
CCOC(=O)c1ccc(NC(=O)Cn2nc(C)c3ccccc3c2=O)cc1,11%,-2%,0%,3%,-2%,-10%
C#CCOCCOCCOCCNc1nc(N2CCN(C(=O)C([C@@H](C)O)n3cc([C@@H](N)CCCCN)nn3)CC2)nc(N2CCN(C(=O)C([C@@H](C)O)n3cc([C@@H](N)CCCCN)nn3)CC2)n1 (stereo partly drawn),2%,13%,25%,-4%,12%,2%
O=C(O)c1cccc(-n2nc(-c3ccc(Cl)c([N+](=O)[O-])c3)c3ccccc3c2=O)c1,2%,u,-27%,1%,-10%,10%
Cc1ccc(S(=O)(=O)N(CC(=O)N/N=C/c2cccc(C)c2)c2cccc3cccnc23)cc1,21µM*,u,1%[9.24 µM],4%,7%,u
COc1cc(C(=O)NCCOc2cc(C)ccc2C(C)C)cc(OC)c1OC,12µM*,u,u,-13%,u,u

# Screening results as filed in PubChem BioAssay.
